The campaign covered roughly 5,500 compounds. About 2,000 (36%) were called active. About 18% were inconclusive and are not listed. Cut-off read from the data, not from the text of the source: active = normalized growth mostly below about 0.91 (no sharp cut-off); inconclusive = no clear call, values can overlap the other calls; inactive = mostly above about 0.92. Some of the results follow.
Experiment: chemical genetic growth profiling, strain panel (AID 1159580);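 note: tested at 20 µM; growth read once vehicle control cultures reached saturation at 30 °C; 1 = growth at the plate median or of vehicle wells; lower values mean less growth of the strain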
Details: growth OD

Measured: normalized growth

CC[C@@]1(O)C(=O)OCc2c1cc1n(c2=O)Cc2cc3cc(O)ccc3nc2-1
active: S. cerevisiae deletion strains, locus YML032C, strain rad52, active compounds read low 0.407 | S. cerevisiae deletion strains, locus YNL250W, strain rad50, active compounds read low 0.429
inactive: S. cerevisiae deletion strains, locus YKL068W, active compounds read low 0.996 | S. cerevisiae deletion strains, locus YKL085W, strain MDH1 (second series), active compounds read low 1.01 | S. cerevisiae deletion strains, locus YKL085W, strain MDH1, active compounds read low 1.01 | S. cerevisiae deletion strains, locus YKL160W, strain elf1, active compounds read low 1.02 | S. cerevisiae deletion strains, locus YKL190W, strain CNB1, active compounds read low 1.02 | S. cerevisiae deletion strains, locus YKR001C, strain vps1, active compounds read low 1 | S. cerevisiae deletion strains, locus YKR026C, strain gcn3, active compounds read low 0.997 | S. cerevisiae deletion strains, locus YKR091W, strain srl3, active compounds read low 1.01 | S. cerevisiae deletion strains, locus YLL001W, strain dnm1, active compounds read low 1 | S. cerevisiae deletion strains, locus YLL026W, active compounds read low 1.02 | S. cerevisiae deletion strains, locus YLL041C, strain sdh2, active compounds read low 1.02 | S. cerevisiae deletion strains, locus YLR027C, strain aat2, active compounds read low 1 | S. cerevisiae deletion strains, locus YLR039C, strain RIC1, active compounds read low 1.03 | S. cerevisiae deletion strains, locus YLR058C, strain SHM2, active compounds read low 1.02 | S. cerevisiae deletion strains, locus YLR102C, strain apc9, active compounds read low 0.992 | S. cerevisiae deletion strains, locus YLR113W, strain HOG1, active compounds read low 0.942 | S. cerevisiae deletion strains, locus YLR221C, strain rsa3, active compounds read low 0.966 | S. cerevisiae deletion strains, locus YLR258W, strain gsy2, active compounds read low 1.03 | S. cerevisiae deletion strains, locus YLR262C, strain YPT6 (second series), active compounds read low 0.984 | S. cerevisiae deletion strains, locus YLR262C, strain YPT6, active compounds read low 1.04 | S. cerevisiae deletion strains, locus YLR268W, strain sec22, active compounds read low 0.96 | S. cerevisiae deletion strains, locus YLR320W, strain mms22, active compounds read low 0.884 | S. cerevisiae deletion strains, locus YLR330W, strain CHS5, active compounds read low 1.02 | S. cerevisiae deletion strains, locus YLR342W, strain FKS1 (second series), active compounds read low 0.995 | S. cerevisiae deletion strains, locus YLR342W, strain FKS1, active compounds read low 1.01 | S. cerevisiae deletion strains, locus YLR357W, strain rsc2, active compounds read low 1.03 | S. cerevisiae deletion strains, locus YLR370C, strain arc18, active compounds read low 1.01 | S. cerevisiae deletion strains, locus YLR371W, strain rom2, active compounds read low 0.994 | S. cerevisiae deletion strains, locus YLR384C, strain iki3, active compounds read low 1.02 | S. cerevisiae deletion strains, locus YLR418C, strain cdc73, active compounds read low 1.02 | S. cerevisiae deletion strains, locus YML016C, strain PPZ1, active compounds read low 1.02 | S. cerevisiae deletion strains, locus YML120C, strain ndi1, active compounds read low 0.995 | S. cerevisiae deletion strains, locus YML124C, strain tub3, active compounds read low 0.983 | S. cerevisiae deletion strains, locus YMR058W, strain fet3, active compounds read low 1.01 | S. cerevisiae deletion strains, locus YMR078C, strain ctf18, active compounds read low 0.947 | S. cerevisiae deletion strains, locus YMR125W, strain sto1, active compounds read low 1.03 | S. cerevisiae deletion strains, locus YMR129W, active compounds read low 1.02 | S. cerevisiae deletion strains, locus YMR205C, strain PFK2, active compounds read low 0.98 | S. cerevisiae deletion strains, locus YMR223W, strain ubp8, active compounds read low 0.981 | S. cerevisiae deletion strains, locus YMR231W, strain pep5, active compounds read low 1 | S. cerevisiae deletion strains, locus YMR263W, strain SAP30, active compounds read low 1.03 | S. cerevisiae deletion strains, locus YMR307W, strain GAS1, active compounds read low 1.03 | S. cerevisiae deletion strains, locus YNL067W, strain RPL9B, active compounds read low 1.01 | S. cerevisiae deletion strains, locus YNL071W, strain lat1, active compounds read low 1.02 | S. cerevisiae deletion strains, locus YNL128W, strain TEP1, active compounds read low 1.02 | S. cerevisiae deletion strains, locus YNL183C, strain NPR1, active compounds read low 0.91 | S. cerevisiae deletion strains, locus YNL209W, strain ssb2, active compounds read low 1.03 | S. cerevisiae deletion strains, locus YNL233W, strain BNI4, active compounds read low 1.01 | S. cerevisiae deletion strains, locus YNL248C, strain rpa49, active compounds read low 1.03 | S. cerevisiae deletion strains, locus YNL271C, strain bni1, active compounds read low 0.991 | S. cerevisiae deletion strains, locus YNL298W, strain CLA4, active compounds read low 0.992 | S. cerevisiae deletion strains, locus YNL307C, strain MCK1, active compounds read low 0.979 | S. cerevisiae deletion strains, locus YNL322C, strain KRE1 (second series), active compounds read low 1.06 | S. cerevisiae deletion strains, locus YNL322C, strain KRE1, active compounds read low 1.01 | S. cerevisiae deletion strains, locus YNR049C, strain mso1, active compounds read low 1 | S. cerevisiae deletion strains, locus YNR052C, strain pop2, active compounds read low 0.997 | S. cerevisiae deletion strains, locus YOL012C, strain htz1 0.802 | S. cerevisiae deletion strains, locus YOL147C, strain pex11, active compounds read low 0.983 | S. cerevisiae deletion strains, locus YOR001W, strain rrp6, active compounds read low 0.967 | S. cerevisiae deletion strains, locus YOR061W, strain CKA2, active compounds read low 1.02 | S. cerevisiae deletion strains, locus YOR069W, strain VPS5, active compounds read low 1.02 | S. cerevisiae deletion strains, locus YOR070C, strain gyp1, active compounds read low 1.01 | S. cerevisiae deletion strains, locus YOR080W, strain dia2, active compounds read low 1.01 | S. cerevisiae deletion strains, locus YOR083W, strain WHI5, active compounds read low 1 | S. cerevisiae deletion strains, locus YOR106W, strain vam3, active compounds read low 1.03 | S. cerevisiae deletion strains, locus YOR136W, strain idh2, active compounds read low 0.971 | S. cerevisiae deletion strains, locus YOR144C, strain elg1, active compounds read low 0.988 | S. cerevisiae deletion strains, locus YOR184W, strain ser1, active compounds read low 0.972 | S. cerevisiae deletion strains, locus YOR231W, strain MKK1, active compounds read low 0.951 | S. cerevisiae deletion strains, locus YOR265W, strain rbl2, active compounds read low 0.984 | S. cerevisiae deletion strains, locus YOR270C, strain vph1, active compounds read low 1.03 | S. cerevisiae deletion strains, locus YOR290C, strain snf2, active compounds read low 1.03 | S. cerevisiae deletion strains, locus YOR316C, strain cot1, active compounds read low 0.987 | S. cerevisiae deletion strains, locus YPL051W, strain arl3, active compounds read low 1 | S. cerevisiae deletion strains, locus YPL055C, strain LGE1, active compounds read low 1.02 | S. cerevisiae deletion strains, locus YPL078C, strain atp4, active compounds read low 1.04 | S. cerevisiae deletion strains, locus YPL106C, strain sse1, active compounds read low 1.06 | S. cerevisiae deletion strains, locus YPL240C, strain hsp82, active compounds read low 1.01 | S. cerevisiae deletion strains, locus YPL241C, strain CIN2, active compounds read low 1.01 | S. cerevisiae deletion strains, locus YPL256C, strain CLN2, active compounds read low 0.945 | S. cerevisiae deletion strains, locus YPR119W, strain clb2, active compounds read low 0.982 | S. cerevisiae deletion strains, locus YPR141C, strain kar3, active compounds read low 0.999 | S. cerevisiae deletion strains, locus YPR163C, strain tif3, active compounds read low 0.991 | S. cerevisiae deletion strains, locus YPR167C, strain met16, active compounds read low 0.987 | S. cerevisiae deletion strains, strain wtn01, active compounds read low 0.97 | S. cerevisiae strains, strain wild type, active compounds read low 1.02

Reference: PubChem BioAssay AID1159580 (chemical genetic matrix, 2015)
